Bioassay records as filed in PubChem.
SENP6 inh: blocks the human protease SENP6; Q9GZR1; Recombinant SENP6 catalytic domain, aminoluciferin luminescence; inhibition, % at 10 µM; 330,000 tested, 1.8% active; AID 2599;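 active means inhibition above about 50% at the single tested dose, limit read from the data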;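 further: plate controls were DMSO wells with enzyme for no effect and DMSO wells lacking enzyme for full effect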
SENP8 block-1: inhibitors of human SENP8 protease; Q96LD8; purified SENP8, Z-RLRGG-aminoluciferin cleavage, luminescence; inhibition, % at 10 µM; 330,000 tested, 1.2% active; AID 2540; in the data active means inhibition above about 50%
LGR2 antag: Drosophila LGR2 receptor signaling inhibition | inhibition, % at 9.99 µM | 380,000 tested, 0.35% active | HEK293 LGR2, CRE-luciferase, bursicon-stimulated, 4 h;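 active means drop in luminescence signal, shown as inhibition above about 50% in the replicate tests, limit read from the data, passing the limit was not always enough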;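 further: agonist challenge used bursicon conditioned medium at about half maximal strength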
SENP7 block: blocks the human protease SENP7; Q9BQF6; recombinant SENP7, Z-RLRGG-aminoluciferin luminescence, 40 min; inhibition, % at 5 µM; 330,000 tested, 1.5% active; AID 434973;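 active means inhibition above about 50% at the single test dose, limit read from the data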;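 further: plate controls were DMSO with enzyme for no effect and no enzyme buffer wells for full effect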
Target sequence (Q9BQF6 706-1050 limits assumed): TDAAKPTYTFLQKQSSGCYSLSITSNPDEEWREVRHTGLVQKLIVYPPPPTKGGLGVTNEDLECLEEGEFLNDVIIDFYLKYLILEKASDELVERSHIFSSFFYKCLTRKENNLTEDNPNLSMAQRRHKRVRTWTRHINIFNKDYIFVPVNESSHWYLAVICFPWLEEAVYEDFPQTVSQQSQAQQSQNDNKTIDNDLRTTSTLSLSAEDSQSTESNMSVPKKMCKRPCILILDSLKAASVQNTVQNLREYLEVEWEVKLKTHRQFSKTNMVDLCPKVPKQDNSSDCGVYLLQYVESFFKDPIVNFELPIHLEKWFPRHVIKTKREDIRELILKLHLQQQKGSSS
SENP8 block-2: SENP8 (human) protease inhibition | 360,000 tested, 0.64% active | recombinant SENP8, Nedd8 substrate fluorescence | AID 602440 | Q96LD8 | inhibition, % at 20 µM; in the data active means inhibition mostly above about 40%, no sharp cut-off; inactive means mostly below about 27%
HSP90 refold inh: blocks HSP90-mediated luciferase refolding in reticulocyte lysate | 290,000 tested, 0.91% active | inhibition, % at 5.6 µM | Rabbit reticulocyte lysate, luciferase refolding luminescence, 3 h;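 active means inhibition above the screen-wide mean plus 3 SD, computed separately per campaign, cut at about 16% in these data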;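 further: 0% = DMSO wells and 100% = 60 µM geldanamycin wells; inhibitors lower the luminescence because luciferase stays unfolded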
SENP8 confirm: confirmation of human SENP8 protease inhibitors | shares compounds with SENP7 block | Recombinant SENP8, Z-RLRGG-aminoluciferin luminescence, 60 min | inhibition, % at 12.5 µM | 6,200 tested, 40% active | AID 488912;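 active means mean inhibition across replicates above about 50%, limit read from the data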
SENP6 confirm: confirmation of human SENP6 protease inhibitors. AID 488915. shares compounds with SENP7 block. inhibition, % at 12.5 µM. 6,200 tested, 58% active. recombinant SENP6, Z-RLRGG-aminoluciferin luminescence
SENP7 conf: confirmation of human SENP7 protease inhibitors | shares compounds with SENP7 block | inhibition, % at 12.5 µM | recombinant SENP7, Z-RLRGG-aminoluciferin luminescence, 40 min | 6,200 tested, 69% active | AID 488917
Casp3 SENP sel: inhibits human caspase-3 in SENP selectivity test; 6,200 tested, 60% active; shares compounds with SENP7 block; purified caspase-3, Z-DEVD-aminoluciferin luminescence, 60 min; inhibition, % at 12.5 µM;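 active means mean inhibition above about 50%, limit read from the data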;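 further: plate controls were enzyme with DMSO for no effect and wells without caspase-3 for full effect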
Luc interf: counter-screen for SENP inhibitors: luminescence interference; shares compounds with SENP7 block; Pre-incubated SENP8/Z-RLRGG-aminoluciferin, luciferase luminescence interference; inhibition, % at 12.5 µM; 6,200 tested, 39% active; AID 488919;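 active means mean inhibition above about 50% when retested at one dose, limit read from the data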;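 further: plate controls were DMSO wells with completed reaction for no effect and substrate without enzyme for full effect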
* = called active by the depositor. Most compounds without a hit are left out; they make up all but 2.3% or so of the library.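 How the source made its calls, unless noted: active means mean inhibition above about 50% in the one-dose retest (limit read from the data); inactive means the rest.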

Cc1cc(NC(=O)c2cc(-c3ccccc3)on2)no1 was read as SENP6 inh -22, SENP8 block-1 -3, SENP7 block 11, SENP8 block-2 1 and HSP90 refold inh -6.
Screening O=C(c1ccc(-c2nnc(-c3ccccc3)o2)cc1)N1CCCCCC1 returned SENP6 inh 96*, SENP8 block-1 88*, SENP7 block 93*, SENP8 block-2 14, HSP90 refold inh -1, SENP8 confirm 2, SENP6 confirm 50, SENP7 conf 60*, Casp3 SENP sel 69* and Luc interf 35.
For CC1CCCN(c2ncnc3c2cnn3-c2ccc(Cl)cc2)C1 (stereo not drawn) the results were SENP6 inh 94*, SENP8 block-1 94*, LGR2 antag 97*, SENP7 block 95*, SENP8 block-2 -10, SENP8 confirm 90*, SENP6 confirm 94*, SENP7 conf 98*, Casp3 SENP sel 92* and Luc interf 29.
Screening COc1cccc(NC(=O)c2ccc(OC(F)(F)F)cc2)c1 returned SENP6 inh 88*, SENP8 block-1 85*, LGR2 antag -44, SENP7 block 94*, SENP8 block-2 7, SENP8 confirm 66*, SENP6 confirm 79*, SENP7 conf 98*, Casp3 SENP sel 87* and Luc interf 38.
`COc1cc(/C=C2\SC(=S)N(Nc3ccccc3)C2=O)ccc1O` gave SENP6 inh 93*, SENP8 block-1 89*, LGR2 antag -66, SENP7 block 72*, SENP8 block-2 52*, HSP90 refold inh -5, SENP8 confirm 95*, SENP6 confirm 96*, SENP7 conf 100*, Casp3 SENP sel 78* and Luc interf 94*.
Screening CCN(c1cccc(C(F)(F)F)c1)S(=O)(=O)c1ccc2c(c1)CCN2C(=O)C1CC1 returned SENP6 inh -7, SENP8 block-1 1, SENP7 block 5, SENP8 block-2 15 and HSP90 refold inh 1.
Screening COc1ccc([C@@H]2C[C@H]3CN(c4ccccc4)C(=O)[C@]34CCCN24)c(OC)c1OC returned SENP6 inh -5, SENP8 block-1 -1, LGR2 antag 3, SENP7 block 13, SENP8 block-2 5 and HSP90 refold inh 2.
Cc1ccc(C(=O)NCC(=O)OCC(=O)N(CC(C)C)c2c(N)n(Cc3ccccc3)c(=O)[nH]c2=O)cc1C was read as SENP6 inh -11, SENP8 block-1 -3, LGR2 antag 6, SENP7 block 1 and SENP8 block-2 5.
Cn1c(=O)c2cc(NCc3ccccc3)nnc2n(C)c1=O was read as SENP6 inh 81*, SENP8 block-1 80*, SENP7 block 5, SENP8 block-2 -83, HSP90 refold inh 3, SENP8 confirm -3, SENP6 confirm -2, SENP7 conf -5, Casp3 SENP sel -4 and Luc interf -8.
Cc1ccc(C(=O)NCC(=O)OCC(=O)c2cc(C)n(Cc3ccco3)c2C)cc1 was read as SENP6 inh -4, SENP8 block-1 11, LGR2 antag 3, SENP7 block -1, SENP8 block-2 8 and HSP90 refold inh 5.
Cc1cccc(/C(N)=N/OC(=O)c2cccs2)c1 was read as SENP6 inh 88*, SENP8 block-1 91*, SENP7 block 97*, SENP8 block-2 22, HSP90 refold inh -4, SENP8 confirm 95*, SENP6 confirm 96*, SENP7 conf 101*, Casp3 SENP sel 97* and Luc interf 96*.
Screening COc1ccccc1CN=c1c([N+](=O)[O-])nn(-c2ccc3c(c2)OCCO3)n1O returned SENP6 inh 46, SENP8 block-1 22, LGR2 antag -16, SENP7 block 59*, SENP8 block-2 26, HSP90 refold inh 2, SENP8 confirm -11, SENP6 confirm 2, SENP7 conf -9, Casp3 SENP sel 8 and Luc interf 0.
